# In PubChem BioAssay AID540326 (Broad Institute, 2011):
# The list shows a part of the results. The source made the active and inactive calls.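 Rule for the calls: active = quenching, a falling signal, with AC50 below a set limit tied to the top valid dose (actives reach about 32 µM in these data); inconclusive = no clear call, values can overlap the other calls; inactive = rising signal, and the rest.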
# Assay: DiI-HDL fluorescence quenchers, cell-free, dose response, artefact control for SR-BI HDL uptake inhibitor project, biochemical, cherry-pick samples, plate reader fluorescence (AID 540326)
# Settings: AC50: cell-free DiI-HDL fluorescence quenching
row,SMILES,AC50
1,O=c1cc(N2CCCCC2)c(-c2ccccc2)nn1Cc1cccc(F)c1,inactive
2,Cc1cccc(N2CCN(C(=O)CN(C)S(=O)(=O)c3ccc4c(c3)CCC(=O)N4)CC2)c1C,inactive
3,Cc1cc(NC(=O)Nc2ccccc2)n(-c2ccccc2)n1,inactive
4,COC(=O)C1=CN(c2ccc(F)c(F)c2)C=C(C(=O)OC)C1c1ccc([N+](=O)[O-])cc1,inactive
5,CCOc1ccc(OCCSc2nc3ccccc3n2CC(=O)O)cc1,inactive
6,CCCC(=O)N1c2ccc(-c3csc(N)n3)cc2CC1C (centres undefined),inactive
7,CCCCC(=O)Nc1nc(C)c(-c2csc(Nc3ccc(Cl)cc3)n2)s1,1.93 µM (active)
8,CCOc1ccc(NC(=O)CN2CCN(CC(=O)Nc3ccc(OC)cc3)CC2)cc1,inactive
9,O=C(Nc1cccc(NC(=O)N2CCN(c3ccccc3)CC2)c1)N1CCN(c2ccccc2)CC1,inactive
10,O=C(Nc1cccc(NC(=O)c2ccccc2[N+](=O)[O-])c1)c1ccccc1Cl,inactive
11,C=CCCC(=O)Nc1nc(C)c(-c2csc(Nc3ccc(Cl)cc3)n2)s1,2.19 µM (active)
12,CC(C)OCCCNC(=O)c1ccc(C2SCC(=O)N2Cc2ccco2)cc1 (centres undefined),inactive
13,O=C(Nc1ccc(-c2csc(Nc3cccc(C(F)(F)F)c3)n2)cc1)c1cccc(C(F)(F)F)c1,0.435 µM (active)
14,CCCOC(=O)c1[nH]c2c(c1C)C(=O)CC(c1cc(OC)c(OC)c(OC)c1)C2 (centres undefined),inactive
15,CCCC(=O)Nc1ccc(Cl)c(NC(=O)c2ccc(Br)o2)c1,inactive
16,O=C(NC1CC2CCCC(C1)N2C(=O)N1CCCCC1)C1CCCCC1 (centres undefined),inactive
17,CCCOC1CCCN(C(=O)c2cc(COc3cncc(Cl)c3)on2)C1 (centres undefined),inactive
18,CCOC(=O)c1[nH]c2c(c1-c1ccccc1)C(=O)CC(c1ccc(Cl)cc1)C2 (centres undefined),inactive
19,COc1cccc(N(CC(=O)NC2CCCC2)C(=O)Cn2nnc(-c3ccc(C)cc3)n2)c1,inactive
